Where “and” joins values, the source holds several entries; their conditions need not be identical. Equal values may be shown once. Records with an inconclusive call do not appear. Calls of active or inactive are those of the source. Unless noted, the call rests on the fitted dose curve; in most records, active means well fitted curve in the direction sought with a large enough effect; inconclusive means small, poorly fitted or top-dose-only effect, or another doubt; inactive means no such curve, though single readings can be large; an effect the other way counts as inactive or inconclusive.
What was measured:
[1] = target: Glucocorticoid receptor (Homo sapiens) (UniProt P04150); experiment: GR-GFP Redistribution (AID 450;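 active means compounds whose dose series gives a full or clear partial fitted curve of increased nuclear translocation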; further: potency means the concentration at half of the fitted maximal effect); conditions: U2OS GR-GFP nuclear translocation, laser cytometry, 2 h
[2] = target: Glucocorticoid receptor (Homo sapiens) (UniProt P04150); experiment: GR-EFC Redistribution (AID 451; calls by dose curve; further: potency means the concentration at half of the fitted maximal effect); conditions: CHO-K1 GR-EFC translocation, beta-gal luminescence, 2 h
Summary of the method: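 CHO-K1 cells expressing nuclear EA and GR-ED fragments of b-gal; compounds titrated up to 46 uM final, 2 h at 37 C. GR nuclear translocation read as complemented b-gal luminescence after 1 h RT detection.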

[3] = target: Mitogen-activated protein kinase 10 (Mus musculus) (UniProt Q61831); experiment: JNK3 AlphaScreen Assay (AID 530; active means well fitted curve in either direction with a large enough effect, not every such curve was filed as active;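 further: kinase came from lysate of stimulated human HepG2 cells; signal reports phosphorylation of biotinylated GST-cJun 1-79 at Ser73 with 10 µM ATP; on the % scale 0 is the no-effect control and ±100 the full control effect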); conditions: JNK3 lysate, c-Jun phosphorylation; series mostly up to 57.1 µM
Summary of the method: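 qHTS format: compounds tested as titrations against IL-1beta/TNF-alpha-activated HepG2 lysate JNK3 with biotin-GST-cJun substrate and 10 uM ATP at room temperature. Loss of anti-phospho-cJun AlphaScreen signal indicates inhibition.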

[4] = target: Cytochrome P450 3A4 (Homo sapiens) (UniProt P08684); experiment: qHTS Assay for Activators of Cytochrome P450 3A4 (AID 885); conditions: recombinant CYP3A4, Luciferin-PPXE luminescence, 60 min; series mostly up to 57.1 µM; further: nearly all actives have a fitted effect of over 65% in size
Summary of the method: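 Signal was normalized against complete inhibition by 57 uM ketoconazole. The reaction used 20nM CYP3A4 with 25uM Luciferin-PPXE, 10-min compound preincubation and a 60-min NADPH-supported step at RT.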

[5] = target: DNA dC->dU-editing enzyme APOBEC-3G (Homo sapiens) (UniProt Q9HC16); experiment: qHTS for inhibitors of Vif-A3G interactions: Validation (AID 588379); conditions: Vif-A3G protein interaction assay; series mostly up to 46.1 µM; further: 0% is about no effect
Summary of the method: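 HeLa cells stably expressing Vif and A3G-eYFP, 700 cells/well, incubated overnight at 37 deg C, then exposed to compound overnight at 37 deg C. Inhibition of Vif-mediated degradation read as increased yellow fluorescence (Ex 488/Em 500-530) by laser-scanning cytometry.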

[6] = tested on: Zika virus NS2B-NS3 protease; experiment: Primary screen GU AMC qHTS for Zika virus inhibitors (AID 1347154); conditions: Zika NS2B-NS3 unlinked protease, AMC fluorogenic substrate; series mostly up to 54.1 µM;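 further: 0% = no-inhibitor control and -100% = no-enzyme control; nearly all actives have a fitted effect of over 70% in size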
Summary of the method: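 Unlinked Zika NS2B hydrophilic domain–NS3 protease complex at 25 nM in 10 mM Tris-HCl pH 8.0, 0.01% Tween 20, with an AMC peptide substrate. Fluorescence change (340/450 nm) over 15 min at room temperature, normalized to controls, fitted to 4-parameter Hill.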

[7] = tested on: Zika virus NS2B-NS3 protease (linked construct); experiment: Primary screen NINDS Rhodamine qHTS for Zika virus inhibitors (AID 1347160); conditions: purified NS2B-NS3 protease, Rhodamine110 substrate fluorescence; series mostly up to 57.1 µM; further: nearly all actives have a fitted effect of over 55% in size; further: potency means the concentration at half of the fitted maximal effect; on activity change, negative = inhibition: on the % scale 0 is the no-effect control and ±100 the full control effect
Summary of the method: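 In 10 mM Tris-HCl pH 8.0 containing 0.01% Tween 20, linked NS2B-NS3 protease (25 nM final) is exposed to test compounds for 15 min. Cleavage of 1.5 microM Rhodamine110 substrate is tracked by fluorescence over 15 min.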

[8] = OV-KATE Cancer Cell Toxicity qHTS against the NCATS CANVASS Library (AID 1347345); conditions: OV-KATE cells viability, CellTiter-Glo luminescence, 72 h; series mostly up to 38.3 µM; further: potency means the concentration at half of the fitted maximal effect
Summary of the method: (§1)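 Viability read-out: CellTiter-Glo luminescence after 72 h compound exposure at 37 °C/5% CO2. Cells plated at 1000/well, 4 h pre-incubation; 11-point titration. Bortezomib served as control.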

[9] = OV-SAHO Cancer Cell Toxicity qHTS against the NCATS CANVASS Library (AID 1347348); conditions: OV-SAHO viability, CellTiter-Glo luminescence, 72 h; series mostly up to 38.3 µM; further: nearly all actives have a fitted effect of over 55% in size; further: potency means the concentration at half of the fitted maximal effect
Summary of the method: as §1

[10] = COV-362 Cancer Cell Toxicity qHTS against the NCATS CANVASS Library (AID 1347352); conditions: COV-362 viability, CellTiter-Glo luminescence, 72 h; series mostly up to 38.3 µM; further: potency means the concentration at half of the fitted maximal effect
Summary of the method: (§2)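 qHTS cytotoxicity: compounds tested in 11 concentrations on 1000 seeded cells per well over 72 h; bortezomib served as control; signal from CellTiter-Glo luminescence.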

[11] = UWB1.289-WTBRCA1 Cancer Cell Toxicity qHTS against the NCATS CANVASS Library (AID 1347354); conditions: UWB1.289-WTBRCA1 viability, CellTiter-Glo luminescence, 72 h; series mostly up to 38.3 µM; further: potency means the concentration at half of the fitted maximal effect
Summary of the method: as §2

[12] = HEK293 24hr Apoptosis Induction qHTS against the NCATS CANVASS Library (AID 1347359); conditions: HEK293 caspase-3/7 activation, Caspase-Glo luminescence; series mostly up to 46.1 µM; further: 0% is about no effect
Summary of the method: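 HEK293 cells, 500 per well, exposed to an 11-point compound series for 24 hours at 37 degrees C. Caspase 3/7 activity read by Caspase-Glo luminescence (DEVD substrate) after 15 min at room temperature.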

[13] = HEK293 12hr Apoptosis Induction qHTS against the NCATS CANVASS Library (AID 1347361); conditions: HEK293 caspase-3/7 Caspase-Glo luminescence; series mostly up to 46.1 µM; further: 0% is about no effect
Summary of the method: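 HEK293 cells (500/well, DMEM + 10% FBS) were exposed to natural products across an 11-point series for 12 hours at 37 degrees C. Caspase-3/7 activity was then measured with DEVD luciferase luminescence after 15 min at room temperature.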

[14] = tested on: NAD(P)H diaphorase (Clostridium kluyveri); experiment: Diaphorse counterscreen qHTS: Assay Interference Panel against the NCATS CANVASS Library (AID 1347362); conditions: Diaphorase enzyme, resazurin to resorufin fluorescence; series mostly up to 57.5 µM; further: 0% is about no effect
Summary of the method: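 Clostridium kluyveri diaphorase in PBS + 0.01% Tween-20 preincubated 15 min with compounds. Resazurin and NADH then added for 5 min at room temperature in the dark; resorufin fluorescence read (ex 525, em 598).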

[15] = target: Luciferin 4-monooxygenase (Photinus pyralis) (UniProt P08659); experiment: Firefly luciferase counterscreen qHTS: Assay Interference Panel against the NCATS CANVASS Library (AID 1347363); conditions: purified firefly luciferase, luminescence inhibition, 5 min; series mostly up to 57.5 µM; further: 0% is about no effect
Summary of the method: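 Purified P. pyralis luciferase (0.04 ug/mL, 4x reagent) added to Tris-acetate buffer with 0.013 mM D-luciferin, 0.013 mM ATP and 13.3 mM Mg-acetate; compounds preincubated 15 min, then luminescence read after 5 min, RT.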

[16] = qHTS Assay for Lipid Storage Modulators (AID 1519; calls by dose curve; on activity change, negative = inhibition: on the % scale 0 is the no-effect control and ±100 the full control effect); conditions: Drosophila S3 cells, BODIPY lipid droplet/cell ratio, laser cytometry, cells loaded with oleic acid
Summary of the method: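 Cells seeded at 5,000 per well were treated with compounds over a concentration series and loaded with oleic acid (400 uM, as added). Lipid droplet fluorescence (488 nm excitation, 500-530 nm channel) was read by laser-scanning cytometry and normalized to 20 uM Triacsin C.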

[17] = target: Cytochrome P450 1A2 (Homo sapiens) (UniProt P05177); experiment: p450-cyp1a2 (AID 410; calls by dose curve; further: potency means the concentration at half of the fitted maximal effect;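 on activity change, negative = inhibition: -100% = full effect of reference inhibitor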); conditions: recombinant CYP1A2, luciferin-ME demethylation, luminescence; series mostly up to 57 µM
Summary of the method: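 Inhibition was calculated relative to 57 uM furafylline (full inhibition). The reaction used human CYP1A2 at 20nM with Luciferin-ME at its Km, 100uM, driven by an NADPH-regenerating system for 60 min at room temperature.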

[18] = target: 3',5'-cyclic-AMP phosphodiesterase 4B (Homo sapiens) (UniProt Q07343); experiment: qHTS Assay for Inhibitors of PDE-IV (AID 607; active means well fitted activation curve with a large enough effect in the main read-out, with a control signal flat, not every such curve was filed as active; further: % of control where 0% means no effect); conditions: HEK293 ACTOne CNG channel cells, membrane potential fluorescence; series mostly up to 22.9 µM
Summary of the method: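 Cell-based read-out of cAMP via a modified cyclic nucleotide-gated channel and membrane potential dye (535/590 nm) in HEK293 cells expressing PDE4 endogenously. Compounds tested up to 22.9 uM final; 100 uM RO 20-1724 reference.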

Sequence of Cytochrome P450 3A4 (Homo sapiens) (P08684 whole entry, looked up): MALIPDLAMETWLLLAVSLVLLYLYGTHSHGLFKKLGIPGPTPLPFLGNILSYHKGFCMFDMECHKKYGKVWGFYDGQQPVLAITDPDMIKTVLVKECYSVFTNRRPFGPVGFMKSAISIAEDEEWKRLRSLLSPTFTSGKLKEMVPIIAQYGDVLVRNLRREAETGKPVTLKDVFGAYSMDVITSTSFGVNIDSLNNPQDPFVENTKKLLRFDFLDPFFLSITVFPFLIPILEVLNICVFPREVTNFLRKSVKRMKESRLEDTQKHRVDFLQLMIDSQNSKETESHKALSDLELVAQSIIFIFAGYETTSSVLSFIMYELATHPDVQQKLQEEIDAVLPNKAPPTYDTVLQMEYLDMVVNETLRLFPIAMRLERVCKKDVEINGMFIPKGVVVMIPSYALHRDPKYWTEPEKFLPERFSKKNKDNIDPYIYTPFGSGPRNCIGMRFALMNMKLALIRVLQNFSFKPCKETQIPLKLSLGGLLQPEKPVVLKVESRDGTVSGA
Sequence of DNA dC->dU-editing enzyme APOBEC-3G (Homo sapiens) (Q9HC16 whole entry, looked up): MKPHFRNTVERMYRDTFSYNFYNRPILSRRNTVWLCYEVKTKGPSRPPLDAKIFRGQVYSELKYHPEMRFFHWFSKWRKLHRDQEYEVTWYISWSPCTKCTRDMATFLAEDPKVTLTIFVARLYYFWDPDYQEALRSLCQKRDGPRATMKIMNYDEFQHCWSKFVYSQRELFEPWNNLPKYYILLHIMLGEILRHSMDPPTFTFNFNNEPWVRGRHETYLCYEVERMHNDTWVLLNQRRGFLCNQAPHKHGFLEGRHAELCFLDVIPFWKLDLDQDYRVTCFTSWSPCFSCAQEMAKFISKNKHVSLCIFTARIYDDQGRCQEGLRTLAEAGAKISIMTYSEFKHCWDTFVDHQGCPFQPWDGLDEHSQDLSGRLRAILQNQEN
Sequence of Luciferin 4-monooxygenase (Photinus pyralis) (P08659 whole entry, looked up): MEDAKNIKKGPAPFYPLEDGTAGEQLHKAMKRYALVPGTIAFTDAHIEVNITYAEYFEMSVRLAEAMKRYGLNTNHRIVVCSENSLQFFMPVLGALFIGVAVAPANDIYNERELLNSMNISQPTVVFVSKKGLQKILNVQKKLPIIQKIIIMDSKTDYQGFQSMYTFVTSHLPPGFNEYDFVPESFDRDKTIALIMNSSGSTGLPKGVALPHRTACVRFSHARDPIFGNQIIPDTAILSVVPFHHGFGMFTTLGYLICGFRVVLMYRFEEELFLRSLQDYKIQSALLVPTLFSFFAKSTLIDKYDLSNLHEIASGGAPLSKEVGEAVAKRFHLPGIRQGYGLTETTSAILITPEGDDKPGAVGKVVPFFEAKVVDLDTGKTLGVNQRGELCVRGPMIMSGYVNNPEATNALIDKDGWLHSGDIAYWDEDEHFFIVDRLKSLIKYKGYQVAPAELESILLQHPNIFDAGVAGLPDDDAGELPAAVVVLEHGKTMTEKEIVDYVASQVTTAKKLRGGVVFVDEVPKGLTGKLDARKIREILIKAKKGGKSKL
Sequence of Cytochrome P450 1A2 (Homo sapiens) (P05177 whole entry, looked up): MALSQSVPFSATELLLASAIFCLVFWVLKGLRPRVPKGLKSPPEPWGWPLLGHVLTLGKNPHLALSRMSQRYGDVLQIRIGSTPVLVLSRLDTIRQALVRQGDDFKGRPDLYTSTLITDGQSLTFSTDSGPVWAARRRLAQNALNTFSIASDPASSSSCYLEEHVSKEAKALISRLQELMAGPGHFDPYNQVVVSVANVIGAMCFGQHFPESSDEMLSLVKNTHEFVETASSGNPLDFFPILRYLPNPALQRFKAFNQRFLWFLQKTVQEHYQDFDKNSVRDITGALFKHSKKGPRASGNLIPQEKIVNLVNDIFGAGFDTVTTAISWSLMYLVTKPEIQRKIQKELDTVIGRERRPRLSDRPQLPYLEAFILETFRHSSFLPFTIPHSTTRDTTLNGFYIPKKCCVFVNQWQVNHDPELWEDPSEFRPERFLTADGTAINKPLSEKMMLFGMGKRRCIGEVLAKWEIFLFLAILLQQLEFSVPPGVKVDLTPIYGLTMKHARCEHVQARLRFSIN
Sequence of Glucocorticoid receptor (Homo sapiens) (P04150 whole entry, looked up, the tested form may be a part): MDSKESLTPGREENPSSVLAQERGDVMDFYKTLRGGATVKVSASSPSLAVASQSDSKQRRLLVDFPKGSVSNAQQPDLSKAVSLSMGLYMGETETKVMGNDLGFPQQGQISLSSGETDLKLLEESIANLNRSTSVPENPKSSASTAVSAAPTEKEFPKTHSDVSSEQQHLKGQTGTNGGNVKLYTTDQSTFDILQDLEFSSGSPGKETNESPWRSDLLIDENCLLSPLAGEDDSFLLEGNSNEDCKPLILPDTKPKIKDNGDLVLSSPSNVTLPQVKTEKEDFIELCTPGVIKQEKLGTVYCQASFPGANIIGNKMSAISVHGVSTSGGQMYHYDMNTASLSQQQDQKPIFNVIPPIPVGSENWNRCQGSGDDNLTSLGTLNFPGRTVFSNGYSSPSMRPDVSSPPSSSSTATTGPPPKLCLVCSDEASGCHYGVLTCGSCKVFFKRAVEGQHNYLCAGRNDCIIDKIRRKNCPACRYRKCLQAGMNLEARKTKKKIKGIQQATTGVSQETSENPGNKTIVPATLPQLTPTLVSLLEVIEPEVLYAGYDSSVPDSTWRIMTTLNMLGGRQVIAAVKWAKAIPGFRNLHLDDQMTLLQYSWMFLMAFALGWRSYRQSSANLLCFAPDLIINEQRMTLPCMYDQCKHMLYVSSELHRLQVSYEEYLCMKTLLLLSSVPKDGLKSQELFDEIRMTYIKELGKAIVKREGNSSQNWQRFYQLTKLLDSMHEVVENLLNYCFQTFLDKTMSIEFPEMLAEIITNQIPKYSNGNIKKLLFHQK
Sequence of 3',5'-cyclic-AMP phosphodiesterase 4B (Homo sapiens) (Q07343 whole entry, looked up): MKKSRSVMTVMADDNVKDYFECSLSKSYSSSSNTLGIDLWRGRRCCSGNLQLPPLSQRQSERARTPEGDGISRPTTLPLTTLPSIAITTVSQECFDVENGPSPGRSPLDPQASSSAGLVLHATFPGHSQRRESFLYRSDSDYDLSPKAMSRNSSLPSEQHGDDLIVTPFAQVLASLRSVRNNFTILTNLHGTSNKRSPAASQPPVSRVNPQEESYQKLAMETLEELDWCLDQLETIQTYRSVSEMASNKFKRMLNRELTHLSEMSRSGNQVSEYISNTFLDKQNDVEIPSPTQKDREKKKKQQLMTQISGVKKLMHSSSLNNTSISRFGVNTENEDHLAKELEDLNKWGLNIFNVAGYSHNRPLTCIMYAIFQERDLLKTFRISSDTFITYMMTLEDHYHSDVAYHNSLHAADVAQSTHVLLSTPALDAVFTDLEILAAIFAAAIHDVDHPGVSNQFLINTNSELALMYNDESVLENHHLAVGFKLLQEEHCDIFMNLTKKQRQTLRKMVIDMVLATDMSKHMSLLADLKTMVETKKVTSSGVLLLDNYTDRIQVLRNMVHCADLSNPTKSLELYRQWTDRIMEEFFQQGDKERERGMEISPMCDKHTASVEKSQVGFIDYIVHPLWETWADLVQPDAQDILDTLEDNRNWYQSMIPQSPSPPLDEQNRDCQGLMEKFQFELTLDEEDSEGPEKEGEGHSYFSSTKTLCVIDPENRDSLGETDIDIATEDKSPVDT

NC(=NCc1ccc(Cl)cc1)SCCCc1cnc[nH]1
inactive: Potency [1] > 46 µM | Potency [2] > 46 µM | outcome [3] | Potency [4] | Potency [5] | Potency [6]

CNCCc1ccccc1
inactive: Potency [7] | Potency [8] | Potency [9] | Potency [10] | Potency [11] | Potency [12] | Potency [13] | outcome [14] | outcome [15]

CC(C)(c1ccc(OC[C@@H]2CO2)cc1)c1ccc(OC[C@H]2CO2)cc1
20.3%: max response ([16]; measured here: lipid channel max response)
inactive: Potency [2] > 46 µM | activity change, negative = inhibition ([16]; at 57.5 µM (top of the series)) 4.02% | Potency [5] | Potency [6]
20.1%: max response ([16]; measured here: cell count channel max response)

CCCCC[C@@H]1OC(=O)[C@@H](C)N(C)C(=O)[C@H](CCCCC)OC(=O)C(C)N(C)C(=O)[C@H](CCCCC)OC(=O)[C@@H](C)N(C)C(=O)[C@H](CCCCC)OC(=O)C(C)N(C)C1=O (stereo partly specified)
inactive: Potency [12] | Potency [13] | outcome [14] | outcome [15]
active: Potency [7] 11 µM | Potency [8] 8.38 µM | Potency [9] 3.34 µM | Potency [10] 9.41 µM | Potency [11] 16.7 µM

O=C(Cc1ccc(Cl)c(Cl)c1)N1CCCC[C@H]1CN1CCCC1
inactive: Potency [17] | Potency [1] > 46 µM | Potency [2] > 46 µM | outcome [3] | Potency [18] | Potency [4] | Potency [6]

O=C(CCCN1CCC2(CC1)C(=O)N(Cc1cccc(F)c1)CN2c1ccccc1)c1ccc(F)cc1
inactive: Potency [1] > 46 µM | Potency [2] > 46 µM | Potency [4] | Potency [6]

C[C@H](N)Cc1c[nH]c2ccc(OCc3cccs3)cc12
active: Potency [17] 1.58 µM and 126 nM
inactive: Potency [1] > 46 µM | Potency [2] > 46 µM | outcome [3] | Potency [18] | Potency [4] | Potency [5] | Potency [6]

COC(=O)C1=C2Nc3ccccc3[C@@]23CCN2CC(C(C)=O)C1C[C@H]23 (stereo partly specified)
inactive: Potency [8] | Potency [9] | Potency [10] | Potency [11] | Potency [12] | Potency [13] | outcome [14] | outcome [15]
active: Potency [7] 55.3 µM

COc1ccc(C23Oc4cc(OC)cc(OC)c4[C@](O)([C@H](c4ccccc4)C2C(=O)NCCCCNC(=O)c2ccccc2)[C@@H]3O)cc1 (stereo partly specified)
active: Potency [7] 49.3 µM
inactive: Potency [8] | Potency [9] | Potency [10] | Potency [11] | Potency [12] | Potency [13] | outcome [14] | outcome [15]

CCC[C@H]1CC[C@H]2[C@H](C)CCC[C@H]2N1
inactive: Potency [7] | Potency [8] | Potency [9] | Potency [10] | Potency [11] | Potency [12] | Potency [13] | outcome [14] | outcome [15]

From PubChem BioAssay (NCATS)
